Measured values taken from PubChem BioAssay (NCI).
The panel holds about 79,000 compounds, 15% with a hit somewhere; the sample as a whole holds those more often. The source made the active and inactive calls. No stated cut-off is given here; in the data, active means growth inhibition above about 70%; inactive means the rest.

What was measured:
[1] = NCI Yeast Anticancer Drug Screen. Data for the rad52 strain (AID 147);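 further: 0% = growth of vehicle-treated control cultures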; settings: S. cerevisiae rad52 mutant growth inhibition, active compounds read high
In short: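 The repair-mutant yeast strain was incubated with compounds, then growth was read and inhibition derived relative to vehicle.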

[2] = NCI Yeast Anticancer Drug Screen. Data for the wt1 strain (AID 149);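 further: 0% = growth of vehicle-treated wt1 cultures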; settings: S. cerevisiae wt1 strain (SPY 50644) growth inhibition, active compounds read high
In short: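 wt1 yeast, compound-treated; % growth inhibition vs vehicle control.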

[3] = NCI Yeast Anticancer Drug Screen. Data for the rad50EPP+ strain (AID 151);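 further: 0% = growth of vehicle-treated control cultures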; settings: S. cerevisiae rad50 mutant strain, active compounds read high
In short: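 Vehicle-normalised growth inhibition; rad50EPP+ yeast strain, altered in DNA damage repair, compound-treated.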

[4] = NCI Yeast Anticancer Drug Screen. Data for the mgt1 strain (AID 153); settings: S. cerevisiae mgt1 mutant growth inhibition, active compounds read high
In short: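 Vehicle-normalized growth inhibition is determined in mgt1 yeast, a strain selected for a defined alteration in DNA repair or cell cycle control.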

[5] = NCI Yeast Anticancer Drug Screen. Data for the rad50 strain (AID 155);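 further: 0% = growth of vehicle-only cultures of the same strain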; settings: S. cerevisiae rad50 strain growth inhibition, active compounds read high
In short: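 Genetically altered yeast (DNA repair pathway); compound treatment; growth inhibition vs vehicle ctrl.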

[6] = NCI Yeast Anticancer Drug Screen. Data for the mec2-1 strain (AID 157); settings: S. cerevisiae mec2-1 strain, active compounds read high
In short: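 Mutant yeast (mec2-1) grown with compound; growth inhibition relative to vehicle control reported.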

[7] = NCI Yeast Anticancer Drug Screen. Data for the rad14 strain (AID 159);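 further: 0% = growth of vehicle-treated control cultures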; settings: S. cerevisiae rad14 strain growth inhibition, active compounds read high
In short: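 Test compounds were applied to a repair-deficient yeast strain. Its growth was then compared with that of cultures given vehicle alone, and inhibition was expressed relative to those controls.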

[8] = NCI Yeast Anticancer Drug Screen. Data for the sgs1 mgt1 strain (AID 161);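 further: 0% = growth of cultures given vehicle only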; settings: S. cerevisiae sgs1 mgt1 strain, active compounds read high
In short: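 Compounds are added to genetically altered yeast, and growth is compared with cultures given vehicle alone to give percent inhibition.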

[9] = NCI Yeast Anticancer Drug Screen. Data for the CLN2oe strain (AID 163);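 further: 0% = growth of vehicle-only control cultures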; settings: S. cerevisiae CLN2oe strain, active compounds read high
In short: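 Compounds are applied to yeast harbouring a defined cell-cycle control change; reduced growth compared with vehicle-treated controls gives the value.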

[10] = NCI Yeast Anticancer Drug Screen. Data for the cln2 rad14 strain (AID 165);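 further: 0% = growth equal to vehicle treated cultures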; settings: S. cerevisiae cln2 rad14 strain, active compounds read high
In short: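 Readout is yeast growth inhibition versus vehicle-treated controls, using a strain with cln2 and rad14 alterations exposed to compound.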

[11] = NCI Yeast Anticancer Drug Screen. Data for the bub3 strain (AID 167); settings: S. cerevisiae bub3 mutant strain, active compounds read high
In short: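 Yeast carrying a defined mutation is treated with each compound, and growth is compared with that of vehicle-exposed cells to give inhibition.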

[12] = NCI Yeast Anticancer Drug Screen. Data for the wt2 strain (AID 169);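 further: 0% = growth of vehicle-treated yeast cultures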; settings: S. cerevisiae wt2 strain growth inhibition, active compounds read high
In short: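 Against vehicle-treated controls, the growth of yeast exposed to each compound was compared, and the inhibition was recorded.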

[13] = NCI Yeast Anticancer Drug Screen. Data for the mlh1 strain (AID 171);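 further: 0% = growth of vehicle-treated control cultures of the same strain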; settings: S. cerevisiae mlh1 strain growth inhibition, active compounds read high
In short: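 Measured: yeast growth. Reference: vehicle-treated controls. Organism: strain with a defined alteration affecting DNA damage repair or cell cycle control, treated with compound.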

[14] = NCI Yeast Anticancer Drug Screen. Data for the sgs1 strain (AID 173);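 further: 0% = growth of vehicle-only control cultures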; settings: S. cerevisiae sgs1 mutant, active compounds read high
In short: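 Each compound was added to cultures of the altered yeast strain. Growth was recorded, and inhibition was derived by comparison with vehicle controls.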

[15] = NCI Yeast Anticancer Drug Screen. Data for the mlh1 rad18 strain (AID 175); settings: S. cerevisiae mlh1 rad18 strain growth inhibition, active compounds read high
In short: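 Genetically defined yeast (DNA repair-deficient) exposed to compounds; growth inhibition determined relative to vehicle.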

[16] = NCI Yeast Anticancer Drug Screen. Data for the rad18 strain (AID 177); settings: S. cerevisiae rad18 mutant growth inhibition, active compounds read high
In short: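 Vehicle-treated cultures served as the baseline for scoring compound-induced growth inhibition in DNA-repair-mutant yeast.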

[17] = at 5.0 µM (retest, dose inferred, filed as 0.5)
[18] = at 50.0 µM (retest, dose inferred, filed as 5.0)

Measured: growth inhibition

COc1cc(C2SCC(=O)N2c2ccc(-c3ccc(-n4c(-c5ccccc5)nc5ccccc5c4=O)cc3)cc2)cc(OC)c1OC (stereo unspecified)
inactive: [1]; at 1.2 µM -3% | [1]; at 3.7 µM -1% | [1]; at 11.0 µM 1% | [1]; at 33.0 µM 1% | [1]; at 100.0 µM -5% | [2]; at 1.2 µM 0% | [2]; at 3.7 µM 0% | [2]; at 11.0 µM 0% | [2]; at 33.0 µM -2% | [2]; at 100.0 µM -8% | [3]; at 1.2 µM -2% | [3]; at 3.7 µM -1% | [3]; at 11.0 µM 3% | [3]; at 33.0 µM 4% | [3]; at 100.0 µM -1% | [4]; at 1.2 µM -1% | [4]; at 3.7 µM 0% | [4]; at 11.0 µM -2% | [4]; at 33.0 µM -3% | [4]; at 100.0 µM -7% | [5]; at 1.2 µM -2% | [5]; at 3.7 µM 2% | [5]; [17] -1% | [5]; at 11.0 µM 1% | [5]; at 33.0 µM 3% | [5]; [18] 13% | [5]; at 50.0 µM 25.9% | [5]; at 100.0 µM 1% | [6]; at 1.2 µM 0% | [6]; at 3.7 µM 0% | [6]; [17] 2% | [6]; at 11.0 µM 2% | [6]; at 33.0 µM 4% | [6]; [18] 3% | [6]; at 50.0 µM 19.6% | [6]; at 100.0 µM -2% | [7]; at 1.2 µM 0% | [7]; at 3.7 µM 0% | [7]; at 11.0 µM 4% | [7]; at 33.0 µM 6% | [7]; at 100.0 µM 4% | [8]; [17] 8% | [8]; [18] 7% | [8]; at 50.0 µM 21.6% | [9]; at 1.2 µM 5% | [9]; at 3.7 µM 7% | [9]; at 11.0 µM 9% | [9]; at 33.0 µM 10% | [9]; at 100.0 µM -2% | [10]; [17] 32% | [10]; [18] 13% | [10]; at 50.0 µM 52.4% | [11]; at 1.2 µM -1% | [11]; at 3.7 µM 4% | [11]; [17] 6% | [11]; at 11.0 µM 17% | [11]; at 33.0 µM 27% | [11]; at 100.0 µM 41% | [12]; at 1.2 µM -1% | [12]; at 3.7 µM -2% | [12]; at 11.0 µM -2% | [12]; at 33.0 µM -3% | [12]; at 100.0 µM -8% | [13]; at 1.2 µM -1% | [13]; at 3.7 µM 0% | [13]; at 11.0 µM 1% | [13]; at 33.0 µM -1% | [13]; at 100.0 µM -3% | [14]; at 1.2 µM -3% | [14]; at 3.7 µM -1% | [14]; at 11.0 µM 2% | [14]; at 33.0 µM -1% | [14]; at 100.0 µM -7% | [15]; [17] 6% | [15]; [18] 37% | [15]; at 50.0 µM 19.4% | [16]; at 1.2 µM -3% | [16]; at 3.7 µM 0% | [16]; at 11.0 µM 0% | [16]; at 33.0 µM 3% | [16]; at 100.0 µM 1%
active: [11]; [18] 73% | [11]; at 50.0 µM 71.7%

COc1ccc(Br)c(C(=O)Sc2nnnn2-c2cccc(Cl)c2)c1
active: [1]; at 100.0 µM 96% | [2]; at 100.0 µM 93% | [3]; at 100.0 µM 92% | [4]; at 100.0 µM 95% | [5]; [18] 71% | [5]; at 50.0 µM 87.6% | [5]; at 100.0 µM 93% | [6]; [18] 72% | [6]; at 50.0 µM 88.9% | [6]; at 100.0 µM 94% | [7]; at 100.0 µM 89% | [8]; [18] 89% | [8]; at 50.0 µM 87.8% | [9]; at 100.0 µM 94% | [10]; [18] 83% | [10]; at 50.0 µM 76.2% | [11]; [18] 81% | [11]; at 50.0 µM 88.2% | [11]; at 100.0 µM 93% | [12]; at 100.0 µM 93% | [13]; at 100.0 µM 92% | [14]; at 100.0 µM 94% | [15]; at 50.0 µM 85% | [16]; at 100.0 µM 93%
inactive: [1]; at 1.2 µM 23% | [1]; at 3.7 µM 29% | [1]; at 11.0 µM 24% | [1]; at 33.0 µM 43% | [2]; at 1.2 µM 5% | [2]; at 3.7 µM 17% | [2]; at 11.0 µM 22% | [2]; at 33.0 µM 33% | [3]; at 1.2 µM 3% | [3]; at 3.7 µM -19% | [3]; at 11.0 µM 9% | [3]; at 33.0 µM 65% | [4]; at 1.2 µM -10% | [4]; at 3.7 µM 11% | [4]; at 11.0 µM 16% | [4]; at 33.0 µM 30% | [5]; at 1.2 µM 2% | [5]; at 3.7 µM 21% | [5]; [17] 42% | [5]; at 11.0 µM 6% | [5]; at 33.0 µM 42% | [6]; at 1.2 µM 13% | [6]; at 3.7 µM -9% | [6]; [17] 40% | [6]; at 11.0 µM -14% | [6]; at 33.0 µM 12% | [7]; at 1.2 µM -8% | [7]; at 3.7 µM -5% | [7]; at 11.0 µM -30% | [7]; at 33.0 µM -16% | [8]; [17] -19% | [9]; at 1.2 µM 6% | [9]; at 3.7 µM 3% | [9]; at 11.0 µM 3% | [9]; at 33.0 µM 5% | [10]; [17] 58% | [11]; at 1.2 µM 13% | [11]; at 3.7 µM 11% | [11]; [17] 23% | [11]; at 11.0 µM -22% | [11]; at 33.0 µM 8% | [12]; at 1.2 µM -11% | [12]; at 3.7 µM -15% | [12]; at 11.0 µM -35% | [12]; at 33.0 µM -8% | [13]; at 1.2 µM -14% | [13]; at 3.7 µM -21% | [13]; at 11.0 µM -25% | [13]; at 33.0 µM 3% | [14]; at 1.2 µM 2% | [14]; at 3.7 µM 2% | [14]; at 11.0 µM 11% | [14]; at 33.0 µM 49% | [15]; [17] 47% | [15]; [18] 67% | [16]; at 1.2 µM -24% | [16]; at 3.7 µM -10% | [16]; at 11.0 µM -8% | [16]; at 33.0 µM 52%
